# Bioassay records deposited in PubChem by National Center for Advancing Translational Sciences (NCATS).
# Tau ThT inhib = blocks human tau fibril formation measured by thioflavin T | P10636 | recombinant tau K18 P301L, heparin-induced fibrillization, ThT fluorescence | Potency, µM (top dose mostly 57.4 µM), for inactives: at the top dose activity, negative = inhibition, usual class: inhibitors | actives 2.1% (n = 270,000); note: % is set by controls: 0 for no effect and ±100 for the full control effect; nearly all actives have a fitted effect of over 55% in size
# Target sequence (P10636 561-689 P618L limits assumed): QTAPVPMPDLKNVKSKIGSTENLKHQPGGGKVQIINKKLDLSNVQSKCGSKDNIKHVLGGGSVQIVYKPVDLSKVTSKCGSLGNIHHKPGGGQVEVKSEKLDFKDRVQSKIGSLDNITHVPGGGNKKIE
#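 Tau K18 P301L fragment (15 uM unlabeled plus 0.24 uM Alexa 594-labeled) in 100 mM sodium acetate pH 7 with compound, fibrillization induced by 20 uM heparin for 6 hr at 37 C. Thioflavin T (30 uM) added, fluorescence read after 1 hr (ex 450, em 510 nm).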
# Tau fluor counter = counter-screen for tau fibril formation inhibitors; tau K18 P301L (four-repeat tau fragment) Alexa594 fluorescence, heparin fibrillization; Potency, µM (titrated, usually from 57.7 µM), for inactives: at the top dose activity change, negative = decrease; actives 0.93% (n = 280,000); AID 1463; note: % is set by controls: 0 for no effect and ±100 for the full control effect; nearly all actives have a fitted effect of over 55% in size
#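 Human K18 P301L tau (15 uM unlabeled plus 0.24 uM Alexa 594-labeled, final) in 100 mM sodium acetate pH 7 was mixed with compound and 20 uM heparin and incubated 6 hr at 37 C.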
# HttQ103 aggreg = reduces HttQ103-GFP aggregates in PC12 cells; PC12 HttQ103-GFP aggregates, Acumen cytometry, 40 h; Potency, µM (top dose mostly 46.1 µM), without a hit: at the top dose activity change, negative = inhibition, usual class: inhibitors; actives 1.1% (n = 220,000); note: % is set by controls: 0 for no effect and ±100 for the full control effect; nearly all actives have a fitted effect of over 60% in size
#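 Inducible Q103 Huntingtin exon 1–GFP PC12 line, 1500 cells/well in phenol red free DMEM with 5% equine and 5% calf serum. Tebufenozide 100 nM induced expression; compounds titrated; aggregates quantified by cytometry.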
# HTT cytoprotect = protects HTT-Q103 PC12 cells, measured by ATP; PC12 HTT-Q103 induced, cytoprotection, ATP luminescence, 40 h; Potency, µM (doses to about 56.4 µM), inactives show cytoprotection (ATP increase), actives largely listed as activators; actives 0.14% (n = 230,000); AID 1471; note: % of control where 0% means no effect; nearly all actives have a fitted effect of over 45% in size
#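 ATP quantification (ATPlite) reports survival of PC12 cells in which tebufenozide, 100 nM final, switches on Htt exon 1 with 103 glutamines linked to GFP; compounds are titrated.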
# Tau FP inhib = blocks human tau fibril formation measured by polarization. actives 0.39% (n = 280,000). AID 1468. K18 P301L tau heparin fibrillization, Alexa594 FP, 6 h. P10636. Potency, µM (titrated, usually from 57.7 µM), for the others: at the top dose activity, negative = inhibition, most hits filed as inhibitors; note: % is set by controls: 0 for no effect and ±100 for the full control effect; nearly all actives have a fitted effect of over 55% in size
#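 Human K18 P301L fragment (15 uM unlabeled plus 0.24 uM Alexa 594-labeled) in 100 mM sodium acetate pH 7 with compound, aggregation induced by 20 uM heparin for 6 hr at 37 C. ThT (30 uM) added for 1 hr, then Alexa 594 FP read.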
# Starred values were filed as active, the others as inactive; ? = inconclusive; nt = no result given; [ ] = remark or other dose. Sampled rows, rich in hits. Any-hit rate of the full collection: about 3.7%. Calls come from the whole dose curve; as a rule, active = well fitted curve in the direction sought with a large enough effect; inconclusive = small, poorly fitted or top-dose-only effect, or another doubt; inactive = no such curve, though single readings can be large; an effect the other way counts as inactive or inconclusive. Potency is the fitted concentration of half-maximal effect.
SMILES,Tau ThT inhib,Tau fluor counter,HttQ103 aggreg,HTT cytoprotect,Tau FP inhib
CC1(C)CC(NCCN2CCN(C3=CC(=C(C#N)C#N)CC(C)(C)C3)CC2)=CC(=C(C#N)C#N)C1,-8.3%,-27.2%,-10.8%,-46.0%,7.0%
CSc1ccc(/C=N/NC(=O)CNc2ccc3ccccc3c2)cc1,5.01µM*,14.1µM*[quencher],0.0%,11.8%[10 µM],-3.1%
CCC(=O)Nc1ccc(N2CCOCC2)c(S(=O)(=O)Nc2ccc(OC)cc2)c1,1.5%,-0.9%,-9.5%,-4.8%,-1.9%
CC(/C=C/c1ccccc1)=N\Nc1nc(C)cc(C)n1,?,-15.7%,-11.3%,nt,-2.8%
Nc1ccc(Br)c2c1C(=O)c1ccccc1C2=O,5.01µM*,?,?,6.8%,3.0%
N#C/C(=C\c1ccccc1)c1ccccn1,-6.3%,1.3%,5.3%,-23.1%,9.7%
COC(=O)C1=COC(C)C2CN3CCc4c([nH]c5ccccc45)C3CC12 (stereo not given),-11.0%,-23.9%,11.2µM*,-15.5%,-7.9%
C(=N\Nc1ccccn1)/c1c[nH]c2ccccc12,7.08µM*,14.1µM*[quencher],13.8%[9.22 µM],-2.3%[10 µM],9.1%
CC1CC(Nc2cccc(O)c2)=CC(=O)O1 (stereo not given),-12.9%,-7.0%,-12.1%,-11.0%,-2.2%
O=C(Nc1nc(-c2ccccc2)cs1)c1ccc(N2CCOCC2)c([N+](=O)[O-])c1,8.91µM*,?,-19.4%,34.5%[10 µM],5.1%
CCc1ccc(NC(=O)Cn2c(=O)n(Cc3ccccc3)c(=O)c3oc4ccccc4c32)cc1,?,-14.4%,nt,nt,?
CC(C)(C)C(=O)[C@@H]1[C@@H]2C(=O)N(C3CCCCC3)C(=O)[C@@H]2[C@H]2c3ccccc3C=CN12,31.6µM*,?,20.6%[9.22 µM],4.5%,?
CCC(CO)Nc1ncc([N+](=O)[O-])cc1C#N (stereo not given),6.5%,5.8%,-1.5%,-47.2%[10 µM],8.5%
O=C(O)/C=C\C(=O)Nc1cccc2c1-c1ccccc1C2=O,nt,nt,nt,-3.0%[10 µM],nt
c1coc(CNc2nc(-c3ccncc3)cs2)c1,-8.9%,-2.9%,14.1µM*,-12.6%[10 µM],4.5%
C[C@@]12C[C@H](O)[C@@H]3[C@H](CCC4=CC(=O)CC[C@]43C)[C@H]1CC[C@@H]2c1csc(N)n1,nt,nt,nt,-3.4%[10 µM],nt
C=C1C(c2ccc(C)cc2)=CCc2cc(C)cc(C)c21,?,-11.6%,nt,-148.5%,4.1%
CCCc1nc(SCC(=O)Nc2nc3c(s2)CCCC3)c2ccccc2n1,?,-15.5%,7.1%,-13.5%,-6.7%
C=CCc1cccc(/C=N/NC(=O)CCCNc2ccc(C)cc2)c1O,?,11.2µM*[quencher],?,26.6%[10 µM],11.3%
N#CC(C#N)=C(Nc1ccc(F)cc1)SCc1cccc(Br)c1,?,?,2.24µM*,-64.4%[10 µM],?
O=c1c2ccccc2sn1-c1cc(S(=O)(=O)N2CCOCC2)ccc1N1CCOCC1,?,-5.0%,?,-100.9%,?
CCOC(=O)c1sc(NC(=O)c2cccnc2)c(C#N)c1C,-18.4%,-12.2%,-13.9%,-13.9%,5.0%
Oc1cc(CN2COc3ccccc32)c(O)cc1CNC1CCCCC1,nt,nt,nt,7.3%[10 µM],nt
COc1ccc(Nc2cc(C)c3cc(NC(=O)COc4cccc(C)c4)ccc3n2)cc1,7.08µM*,11.2µM*[quencher],nt,nt,?
O=C(Nc1ccc(Oc2ccc(NC(=O)Nc3ccc([N+](=O)[O-])cc3)cc2)cc1)Nc1ccc([N+](=O)[O-])cc1,6.31µM*,4.47µM*[quencher],-24.7%[9.22 µM],-18.8%[10 µM],25.1µM*
SMILES,Tau ThT inhib,Tau fluor counter,HttQ103 aggreg,HTT cytoprotect,Tau FP inhib
O=C1NC(c2cc(Cl)cc([N+](=O)[O-])c2O)Nc2ccccc21 (stereo not given),7.08µM*,-28.9%,-12.7%[9.22 µM],-15.4%[10 µM],5.8%
CC(C)CCNC(=O)Nc1ccc2c(c1)N(Cc1ccccc1)C(=O)c1ccccc1S2,9.6%,-23.9%,nt,nt,14.1µM*
CCNc1ncc2nc(CCc3ccccc3)c(=O)n(C[C@H]3CCCO3)c2n1,nt,nt,nt,-1.7%,nt
CCOC(=O)CCN1C(=O)[C@H]2[C@H]3[C@H](O)[C@H](O)C/C(=N/NC(=O)OCC)[C@H]3CC[C@@H]2C1=O,-0.5%[11.5 µM],-2.2%[11.6 µM],nt,-1.5%[10 µM],-4.6%[11.6 µM]
COc1ccc(Nc2nc(S(=O)(=O)c3ccc(C)cc3)c(Cl)s2)cc1,-16.7%,10µM*[quencher],-27.0%,4.7%[10 µM],4.1%
CN(C)c1ccc(/C=C/C(=O)c2ccc3c(c2)OCCO3)cc1[N+](=O)[O-],3.55µM*,?,18.3%,15.5%[10 µM],4.5%
NC=O,nt,nt,nt,-87.0%,nt
C=CCn1c(NC(C)c2cc(Cl)ccc2O)nc2ccccc21 (stereo not given),-14.2%,?,11.2µM*,-3.4%,4.8%
C=C1CC[C@@H](O)C/C1=C/C=C1\CCC[C@]2(C)[C@@H]1CC[C@H]2[C@@H](C)/C=C\[C@@H](C)C(C)C,nt,nt,nt,-23.0%,nt
COc1ccc(-c2nc3ccc(N4CCCC4)cc3c(=O)[nH]2)cc1OC,2.24µM*,?,3.4%,-27.2%,3.0%
CCCSc1nnc2c(n1)OC(c1sccc1C)Nc1ccccc1-2 (stereo not given),-5.2%,-4.7%,nt,nt,0.2%
O=C(COc1ccc(S(=O)(=O)NC2CCCCC2)cc1)N1CCN(c2cccc(Cl)c2)CC1,-13.2%,-17.7%,15.8µM*,-22.4%,10.4%
C[C@H](NC(=O)/C(C#N)=C/c1ccc(O)c(O)c1)c1ccccc1,?,?,nt,-9.6%,-13.3%
Cc1cccc(N=Cc2cc3c(cc2[N+](=O)[O-])OCO3)c1,10µM*,?,-2.1%,-4.5%,?
COc1ccc(N=Nc2n(C)c3ccccc3[n+]2C)cc1,3.16µM*,?,-6.1%[9.22 µM],-89.5%[10 µM],?
Cc1ccc2cc3cc(C(=O)N(CC(=O)NC4CCCC4)c4cccc(C)c4C)sc3nc2c1,-2.9%,-1.8%,-2.6%,3.16µM*,2.5%
O=C(Nc1cccc(O)c1)c1cc(S(=O)(=O)N2CCCC2)ccc1Cl,-15.6%,-11.4%,?,13.5%[10 µM],3.9%
Cc1ccc(NC(=S)NNc2ncc(C(F)(F)F)cc2Cl)cc1,-13.4%,-15.2%,-19.9%,11.7%[10 µM],6.7%
O=C(O)c1cc(S(=O)(=O)N2CCOCC2)ccc1N1CCCCC1,-3.8%,-5.6%,10.1%,17.9%,2.0%
CCC(=O)Nc1ncnc2ncn(C(=O)CC)c12,nt,nt,nt,-7.9%[10 µM],nt
COC(=O)C1=CO[C@@H](C)[C@H]2CN3CCc4c([nH]c5ccccc45)[C@@H]3C[C@H]12,nt,nt,nt,-17.0%[40.3 µM],nt
Cn1c(/C=N/Nc2nc3ccccc3[nH]2)nc2ccccc21,3.98µM*,?,?,-138.5%,-0.2%
